In PubChem BioAssay AID1159580 (chemical genetic matrix, 2015):
In all, about 5,500 compounds went through this assay and about 2,000 (36%) were called active. About 18% were inconclusive and are not listed. The list shows a part of the results. A number with no mark means an inactive call. Rule as the data show it: active = normalized growth mostly below about 0.91 (no sharp cut-off); inconclusive = no clear call, values can overlap the other calls; inactive = mostly above about 0.92.

Experiment: chemical genetic growth profiling, strain panel (AID 1159580);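 also: tested at 20 µM; growth read once vehicle control cultures reached saturation at 30 °C; 1 = growth at the plate median or of vehicle wells; lower values mean less growth of the strain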
Conditions: S. cerevisiae deletion strains, growth OD
[1] = locus YAL040C, strain CLN3, hits give low values
[2] = locus YCL061C, strain MRC1 (second series), hits give low values
[3] = locus YDR363W, strain ESC2, hits give low values
[4] = locus YER002W, strain NOP16, hits give low values
[5] = locus YMR263W, strain SAP30, hits give low values
[6] = locus YNL153C, strain GIM3, hits give low values
[7] = locus YNL175C, strain NOP13, hits give low values
[8] = locus YNL197C, strain WHI3, hits give low values
[9] = locus YNL224C, strain SQS1, hits give low values
[10] = locus YNL322C, strain KRE1, hits give low values
[11] = locus YOR083W, strain WHI5 (second series), hits give low values
[12] = locus YPL241C, strain CIN2, hits give low values
[13] = locus YNL128W, strain TEP1, hits give low values

Row | Compound | normalized growth [1] | normalized growth [2] | normalized growth [3] | normalized growth [4] | normalized growth (locus YGR078C, strain PAC10, hits give low values) | normalized growth [5] | normalized growth [6] | normalized growth [7] | normalized growth [8] | normalized growth [9] | normalized growth [10] | normalized growth [11] | normalized growth [12] | normalized growth (locus YGR229C, strain SMI1, hits give low values) | normalized growth (locus YMR307W, strain GAS1, hits give low values) | normalized growth [13] | normalized growth (locus YPL055C, strain LGE1, hits give low values) | normalized growth (locus YAL013W, strain DEP1, hits give low values) | normalized growth (locus YDR150W, strain NUM1, hits give low values)
1 | CCCN(CCC)CCc1ccc(O)c(O)c1 | 1.03 | 1 | 1.04 | 1.01 | 0.992 | 0.995 | 1 | 0.997 | 1 | 0.994 | 1.02 | 1.01 | 1 |  |  |  |  |  | 
2 | CC(CCc1ccc(O)cc1)NCCc1ccc(O)c(O)c1 (stereo unspecified) | 1.01 | 0.812 (active) | 0.969 | 0.993 |  | 1.01 | 0.944 | 1.01 | 1.03 | 1.02 |  | 0.98 | 0.927 (active) | 0.708 (active) | 0.947 | 1.01 | 0.756 (active) |  | 
3 | CNCCc1ccc(O)c(O)c1 | 0.991 | 0.956 | 1.03 | 1 |  | 1 |  | 1 | 1.02 | 1 | 0.979 | 0.976 |  |  |  | 0.996 |  | 0.964 | 0.922 (active)
